According to PubChem BioAssay (NCI):
This is part of a sample that, as a whole, favours compounds with a hit. Of some 83,000 tested, about 20% had one in any assay.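 Single-concentration screen, 48 h exposure, 96-well plates. Endpoint: percent growth. Below 10 = active.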 Calls of active or inactive are those of the source.

Assays:
Experiment in all cases: NCI-60 one-dose screen, 48 h (100 = growth as untreated, 0 = no growth, -100 = all killed)
Settings in all cases: 10 µM unless noted
[1] = test system: HCT-15 colon
[2] = test system: HT29 colon
[3] = test system: SNB-75 CNS
[4] = test system: SNB-19 CNS
[5] = test system: U251 CNS
[6] = test system: PC-3 prostate
[7] = test system: SK-MEL-5 melanoma
[8] = test system: UACC-62 melanoma
[9] = test system: LOX IMVI melanoma
[10] = test system: SK-MEL-28 melanoma
[11] = test system: SK-MEL-2 melanoma
[12] = test system: EKVX NSCLC
[13] = test system: SN12C renal
[14] = test system: UO-31 renal
[15] = test system: TK-10 renal
[16] = test system: ACHN renal
[17] = test system: CAKI-1 renal
[18] = test system: A498 renal
[19] = test system: CCRF-CEM leukemia
[20] = test system: MOLT-4 leukemia

Measured: growth

CC/C(Cc1ccccc1)=C(/c1ccc(O)cc1)c1ccc(OCCN2CCCC2)cc1
inactive: [15] 13.1% | [18] 54.9%
active: [1] -56.2% | [2] -57% | [3] -22.6% | [4] 0.126% | [5] -89.1% | [6] -32.2% | [7] -100% | [8] -77.7% | [9] -100% | [10] -84.5% | [11] -52.3% | [12] -21.4% | [13] -11.6% | [14] -79.8% | [16] -68.5% | [17] -72.4% | [19] -33.3% | [20] -22.7%

COc1ccc(-c2csc(NC(=O)CN3CCN(c4cc5c(cc4F)c(=O)c(C(=O)O)cn5C4CC4)CC3)n2)cc1
active: [2] 4.05% | [5] 7.92% | [7] -24.6% | [9] -80% | [11] -11.5% | [13] 4.18% | [18] -10.1%
inactive: [1] 14.6% | [3] 11.7% | [4] 16.4% | [6] 11.2% | [8] 12.1% | [10] 39.4% | [12] 26.2% | [14] 21% | [15] 18% | [16] 11.8% | [17] 21.3% | [19] 22.2% | [20] 24.2%

CC(=O)Oc1ccc(Nc2c3ccccc3nc3ccccc23)cc1
inactive: [4] 16.1% | [10] 25.8% | [12] 24%
active: [1] 1.67% | [2] -38.4% | [3] 2.16% | [5] 8.7% | [6] 7.48% | [7] -73.2% | [8] -45.3% | [9] -34.8% | [11] -30.7% | [13] 5.67% | [14] -16.4% | [15] 3.64% | [16] -31.7% | [17] -32% | [18] -37.2% | [19] -8.66% | [20] 1.46%

Clc1cccc(Nc2nc(Nc3cnc4ccccc4c3)c3[nH]cnc3n2)c1
inactive: [1] 94.4% | [2] 79% | [3] 52.4% | [4] 80.6% | [5] 76.4% | [6] 49.2% | [7] 53% | [8] 47.9% | [9] 77.4% | [10] 86.4% | [11] 81.1% | [12] 41.3% | [13] 61.2% | [14] 60.7% | [15] 114% | [16] 73.5% | [17] 59% | [18] 60% | [19] 84.8% | [20] 90.6%

COc1ccccc1N1CCN(CCn2c(=O)c3c(c4ccccc4n3C)n(C)c2=O)CC1
inactive: [1] 101% | [2] 68.3% | [3] 107% | [4] 95.2% | [5] 84.2% | [6] 84.4% | [7] 95.8% | [8] 92.4% | [9] 96.3% | [10] 115% | [11] 60.2% | [12] 106% | [13] 81.8% | [14] 77.6% | [15] 78.9% | [16] 98.5% | [17] 101% | [18] 109% | [19] 102% | [20] 88.1%

COc1cnc2c(c1)C(=O)c1c-2n(CCCN2CCNCC2)c(=O)c2cc([N+](=O)[O-])ccc12
inactive: [11] 77.8% | [15] 32.4% | [18] 16.9%
active: [1] -80.7% | [2] -80% | [3] 2.92% | [4] -40.7% | [5] -93.3% | [6] -82.3% | [7] -7.99% | [8] -82% | [9] -86.5% | [10] -76.6% | [12] -64.6% | [13] -71.5% | [14] -79.3% | [16] -88.4% | [17] -94.5% | [19] -23% | [20] -4.73%

CC[n+]1ccc2c(c1)C(=O)c1nccc3c1c-2nc1ccccc13
active: [3] -75.2% | [4] -70.5% | [5] -60% | [6] 3.26% | [7] -28.3% | [8] -57.7% | [9] -3.96% | [10] 1.07% | [11] -34% | [13] -75% | [16] 6.37% | [18] -9.88% | [19] 0.574% | [20] -30%
inactive: [1] 48.5% | [2] 10% | [12] 11.2% | [14] 15.1% | [15] 18.7% | [17] 24.7%

O=C(O)c1ccccc1Nc1cccc(S(F)(F)(F)(F)F)c1
inactive: [1] 94.7% | [2] 84.2% | [3] 91.3% | [4] 98.7% | [5] 85.7% | [6] 95.9% | [7] 95.6% | [8] 93.7% | [9] 92.4% | [10] 108% | [11] 83.6% | [12] 99.3% | [13] 96.4% | [14] 85.6% | [15] 87.8% | [16] 98.4% | [17] 94.6% | [18] 95.1% | [19] 98.4% | [20] 88.1%

CCC(c1ccc(O)cc1)C(CC)c1ccc(O)c(F)c1 (centres undefined)
inactive: [1] 78.2% | [2] 102% | [3] 78.7% | [4] 125% | [5] 89.8% | [6] 72.1% | [7] 66.4% | [8] 59.4% | [9] 87.2% | [10] 78.9% | [11] 75.1% | [12] 84.2% | [13] 88.2% | [14] 55.4% | [15] 96.6% | [16] 90.5% | [17] 89.2% | [18] 107% | [20] 54.9%

N#Cc1c2c(nc3n[nH]c(N)c13)CCCC2
active: [19] 8.03%
inactive: [1] 105% | [2] 104% | [3] 85.6% | [4] 112% | [5] 99.3% | [6] 109% | [7] 118% | [8] 101% | [9] 102% | [10] 122% | [11] 109% | [12] 58.3% | [13] 105% | [14] 71.7% | [15] 128% | [16] 101% | [17] 95.5% | [18] 121% | [20] 90.7%

C=C1CC[C@@H]2[C@](C)(COC(C)=O)[C@H](OC(C)=O)CC[C@@]2(C)[C@@H]1CC(Nc1ccc(S(=O)(=O)Nc2nc(C)cc(C)n2)cc1)C1=CCOC1=O (some centres undefined)
active: [9] -60.6% | [19] 2.96%
inactive: [1] 49.2% | [2] 46.2% | [3] 44.6% | [4] 100% | [5] 48.2% | [6] 65.2% | [7] 74.2% | [8] 32.9% | [10] 83.5% | [11] 88.5% | [12] 74.5% | [13] 38.2% | [14] 71.2% | [15] 111% | [16] 71.6% | [17] 74% | [18] 85.3% | [20] 24.6%

Cc1ccc(Nc2nc(N)nc(Nc3ccc4ccccc4c3)n2)cc1
inactive: [1] 29.3% | [2] 11.2% | [3] 25% | [4] 61.7% | [5] 17.7% | [6] 32.7% | [7] 47.7% | [8] 18.4% | [9] 38.2% | [10] 62% | [11] 50.6% | [12] 72.1% | [13] 40.3% | [14] 46.4% | [15] 69% | [16] 46.6% | [17] 30.3% | [18] 17.6% | [19] 27.8% | [20] 47.9%

CS(=O)CCCCCN=C=S (centres undefined)
inactive: [3] 29.5% | [4] 28% | [6] 32.4% | [7] 12.1% | [12] 12.8%
active: [1] -16.9% | [2] -13.3% | [5] 9.01% | [8] -8.14% | [9] -38.7% | [10] 6.92% | [11] 6.73% | [13] -17% | [14] 1.81% | [15] -27.7% | [16] -45.5% | [17] -15.3% | [18] -25.9% | [19] -7.32% | [20] -13%

CC/C=C\C[C@H](F)C/C=C1/C(=O)C=C[C@@H]1C/C=C\CCCC(=O)OC
active: [1] -32.8% | [2] -31% | [5] 1.8% | [7] -81.8% | [8] -49.4% | [9] -49.7% | [10] 9.64% | [13] -14.4% | [14] -4.75% | [16] -52% | [17] 9.44% | [19] -21.4% | [20] -23.5%
inactive: [3] 61.9% | [4] 34% | [6] 12.9% | [11] 41% | [12] 31.6% | [15] 50.4% | [18] 84.8%

CCCCCCCCCCCCCC(=O)C(C)N (centres undefined)
inactive: [2] 13.8% | [3] 34.1% | [4] 77.5% | [5] 18.2% | [7] 90.3% | [10] 73.9% | [11] 72.5% | [14] 64.9% | [15] 48.5% | [16] 39.2% | [17] 77.6% | [18] 11.3% | [19] 60.2% | [20] 46.8%
active: [1] 3.51% | [6] 3.08% | [8] -71.1% | [9] -79.6% | [12] 5.65% | [13] 5.02%

c1ccc2sc(SCCCn3ccnc3)nc2c1
inactive: [1] 98.3% | [2] 67% | [3] 117% | [4] 94% | [5] 88.2% | [6] 80.1% | [7] 92.1% | [8] 87.8% | [9] 96.5% | [10] 109% | [11] 68.7% | [12] 90.5% | [13] 84.2% | [14] 84.9% | [15] 84.2% | [16] 100% | [17] 98% | [18] 80.6% | [19] 81.6% | [20] 95.6%
